Reference: PubChem BioAssay (NCATS)
Values without a mark were called inactive. Results filed as inconclusive are left out. Entries that show only a call come without a potency. The source made the active and inactive calls. Calls come from the whole dose curve; as a rule, active = well fitted curve in the direction sought with a large enough effect; inconclusive = small, poorly fitted or top-dose-only effect, or another doubt; inactive = no such curve, though single readings can be large; an effect the other way counts as inactive or inconclusive.

Experiments:
[1] = target: Glutathione peroxidase 1 (Homo sapiens) (UniProt P07203); experiment: Primary qHTS Assay for Inhibitors of Recombinant Selenoprotein Glutathione Peroxidase 1 (GPX1) (AID 1845191); note: nearly all actives have a fitted effect of over 65% in size
Chain of Glutathione peroxidase 1 (Homo sapiens) (P07203 whole entry, looked up): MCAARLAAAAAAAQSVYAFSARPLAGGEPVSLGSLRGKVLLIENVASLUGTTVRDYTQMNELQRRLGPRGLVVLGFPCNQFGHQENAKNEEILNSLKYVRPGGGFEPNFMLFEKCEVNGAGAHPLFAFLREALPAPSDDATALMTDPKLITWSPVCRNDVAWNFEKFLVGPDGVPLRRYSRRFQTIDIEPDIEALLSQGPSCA
In short: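 GR-coupled assay: compounds preincubated 30 min at room temperature with GPX1, then reaction started with CHP; final 10 nM GPX1, 1 mM GSH, 0.5 mM CHP, 0.5 mM NADPH, 100 nM GR, 0.01% BSA, pH 7.5 Tris buffer. NADPH fluorescence (340/450 nm) read at 0 and 15 min.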

[2] = target: Phospholipid hydroperoxide glutathione peroxidase GPX4 (Homo sapiens) (UniProt P36969); experiment: Primary qHTS Assay for Inhibitors of Recombinant Selenoprotein Glutathione Peroxidase 4 (GPX4) (AID 1845192); note: nearly all actives have a fitted effect of over 65% in size; for activity change, negative = inhibition: series mostly up to about 50 µM
Chain of Phospholipid hydroperoxide glutathione peroxidase GPX4 (Homo sapiens) (P36969 whole entry, looked up): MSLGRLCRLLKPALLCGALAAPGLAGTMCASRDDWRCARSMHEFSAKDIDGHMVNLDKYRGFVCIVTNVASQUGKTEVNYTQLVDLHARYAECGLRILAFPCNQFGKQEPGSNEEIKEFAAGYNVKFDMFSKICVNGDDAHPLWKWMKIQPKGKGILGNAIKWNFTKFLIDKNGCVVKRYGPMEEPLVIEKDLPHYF
In short: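 GR-coupled assay: recombinant GPX4 preincubated 30 min with compound at room temperature; final 200 nM GPX4, 1 mM GSH, 0.5 mM cumene hydroperoxide, 0.5 mM NADPH, 100 nM GR, 0.01% BSA, pH 7.5 Tris. NADPH fluorescence (340/450 nm) read at 0 and 15 min.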

[3] = target: Luciferin 4-monooxygenase (Photinus pyralis) (UniProt P08659); experiment: Primary firefly luciferase (FLuc) qHTS assay for identification of artifact compounds. (AID 1845220); note: nearly all actives have a fitted effect of over 60% in size; note: potency is the fitted concentration of half-maximal effect; for activity change, negative = inhibition: series mostly up to about 54 µM
In short: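 D-luciferin and ATP (10 uM each, final) in Tris acetate buffer pH 7.6 were incubated with compounds for 15 min at room temperature. The reaction was started with 10 nM Photinus pyralis luciferase and luminescence read after 5 min. Percent inhibition was fitted to a 4-parameter Hill equation.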

[4] = Primary fluorescence-based thiol-reactive (MSTI) qHTS assay for identification of artifact compounds. (AID 1845221); note: nearly all actives have a fitted effect of over 65% in size; note: potency is the fitted concentration of half-maximal effect;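 for activity change, negative = thiol reactive: series mostly up to about 54 µM; thiol-reactive compounds lower the probe fluorescence signal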
In short: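 Thiol-reactive compounds detected by quenching of 4 uM MSTI fluorescence (525/598 nm) after 1 h room-temperature dark incubation in PBS pH 7.4, 2% DMSO. qHTS titration; percent inhibition Hill-fitted against Acetyl-MSTI/MSTI controls.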

[5] = test system: Nanoluciferase (engineered Oplophorus gracilirostris luciferase); experiment: Primary Nanoluciferase (NLuc) qHTS assay for identification of artifact compounds. (AID 1845222); note: potency is the fitted concentration of half-maximal effect; for activity, negative = inhibition: series mostly up to about 54 µM
In short: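 Diluted conditioned medium from NLuc-expressing S16 cells treated with compounds for 15 min at room temperature, then Nano-Glo substrate added; luminescence read after 5 min. Percent inhibition versus no-enzyme and DMSO controls fitted to 4-parameter Hill equation.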

[6] = Primary redox qHTS assay for identification of artifact compounds. (AID 1845223)
In short: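 Amplex Red (25 uM) and HRP (250 mU/mL) in HBSS, with compounds for 15 min, then 250 uM DTT for 30 min, room temperature, dark. Fluorescence 525/598 nm read; normalized to DMSO and 10 uM DA3003; Hill fit.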

Compound	Potency [1]	Potency [2]	Potency [3]	Potency [4]	Potency [5]	Potency [6]	activity change, negative = inhibition [3]	activity change, negative = thiol reactive [4]	activity, negative = inhibition [5]	redox activity (% of DA3003) [6]	outcome [3]
O=C(/C=C/c1ccc(O)cc1)OCC1OC(O)C(OC2OC(CO)C(O)C(O)C2O)C(O)C1O (stereo not drawn)	inactive	inactive	inactive	inactive	inactive	inactive					
COc1ccc(C(=O)NCc2cc(C(C)C)no2)cc1OC1CCN(C)CC1	inactive	inactive	inactive	inactive	inactive	inactive					
NC(=O)NCCCC(NC(=O)Cc1ccccc1)C(=O)O (stereo not drawn)	inactive	inactive	inactive	inactive	inactive	inactive					
CC1OC(OC2CCC3(C)C(CCC4(C)C3C=CC35OCC6(CCC(C)(C)CC63)CCC45C)C2(C)CO)C(OC2OC(CO)C(O)C(O)C2O)C(O)C1OC1OC(CO)C(O)C(O)C1O (stereo not drawn)	inactive	inactive					1.11% [at 11.6 µM]	34% [at 11.5 µM]	3.75% [at 11.6 µM]	12.4% [at 11.5 µM]	
C=C1CC[C@@]2(OC1)O[C@H]1CC3C4CC=C5C[C@@H](O[C@@H]6O[C@@H](C)[C@H](O)[C@@H](O)[C@H]6O)C[C@@H](O[C@@H]6O[C@H](C)[C@H](O)[C@H](O)[C@H]6O[C@@H]6O[C@@H](C)[C@H](O)[C@@H](O)[C@H]6O)[C@]5(C)C4CC[C@]3(C)[C@H]1[C@@H]2C (stereo partly drawn)	inactive	inactive						170% [at 11.5 µM]	-0.58% [at 11.6 µM]	1.1% [at 11.5 µM]	inactive [at 11.6 µM]
Nc1nc2c(nc(Sc3ccc(Cl)cc3)n2[C@@H]2O[C@@H]3COP(=O)(O)O[C@H]3[C@H]2O)c(=O)[nH]1	inactive	inactive	inactive	inactive	inactive	inactive					
CC(C)c1ccc2c(c1)[C@H](O)CC1[C@@](C)(C(=O)O)CCC[C@]21C (stereo partly drawn)	inactive	inactive	inactive	inactive	inactive	inactive					
C=C1CC[C@H]2[C@@](C)(CCC(OC3OC(CO)C(O)C(O)C3O)[C@@]2(C)CO)C1C(=O)CC1=CCOC1=O (stereo partly drawn)	inactive	inactive	inactive	3270 nM (active)	inactive	inactive					
COCCN1CCC(C(=O)NO)(S(=O)(=O)c2ccc(Oc3ccc(OC(F)(F)F)cc3)cc2)CC1	inactive	inactive	inactive	inactive	inactive	inactive					
COc1ccc(C2COc3cc(O)ccc3C2)c(O)c1OC (stereo not drawn)	inactive	inactive	19000 nM (active)	inactive	inactive	inactive					
C=CCC1=C[C@]2(OC)[C@H](C)[C@@H](c3ccc(OC)c(OC)c3)O[C@]2(OC)CC1=O	inactive	inactive	inactive	inactive	inactive	inactive					
C/C=C(\C)C(=O)OC[C@H]1O[C@H](O[C@H]2O[C@H](CO)[C@@H](O)[C@H](O)[C@H]2O[C@@H]2O[C@H](CO)[C@@H](O)[C@H](O)[C@H]2O)[C@H](O[C@@H]2O[C@H](CO)[C@@H](O)[C@H](O)[C@H]2O)[C@@H](O)[C@@H]1O	inactive	inactive	inactive	inactive	inactive	inactive					
Cc1cc(Cn2cnc3c2CC(C(=O)O)N(C(=O)C(c2ccccc2)c2ccccc2)C3)ccc1N(C)C (stereo not drawn)	inactive	inactive	inactive	inactive	inactive	inactive					
CC(=O)[C@@H]1C[C@H](C(C)(C)O[C@@H]2O[C@H](CO)[C@@H](O)[C@H](O)[C@H]2O)CC[C@@]2(CO)OC(=O)C[C@@H]12	inactive	inactive	inactive	inactive	inactive	inactive					
CCN=C1N[C@@H]2[C@@H](O)[C@H](O)[C@@H](CO)O[C@@H]2S1	inactive	inactive	inactive	inactive	inactive	inactive					
CC1=C2C[C@@]3(C)C(CCC[C@@H]3C)C(O)C2(O)OC1=O (stereo partly drawn)	inactive	inactive	inactive	inactive	inactive	inactive					
Nc1ccc(-n2nc(C(F)(F)F)cc2C(F)(F)F)cc1	inactive	inactive	inactive	inactive	inactive	inactive					
CN1CCc2cc(Cl)c(O)cc2[C@@H](c2cccc3c2OCC3)C1	inactive	inactive	inactive	inactive	inactive	inactive					
COc1ccc(OC2OC(CO[C@@H]3O[C@@H](C)[C@H](O)[C@@H](O)[C@H]3O)C(O)C(O)C2O)cc1OC (stereo partly drawn)	inactive	inactive	inactive	2320 nM (active)	inactive	inactive					
O=C(O)c1ccncc1Nc1nn(CCN2CCC(F)(F)CC2)c2ccc(F)cc12	inactive	inactive	inactive	1340 nM (active)	inactive	inactive					
Cc1nnc(-c2sc(NC(=O)[C@H](C(C)C)n3c(=O)[nH]c4ccccc4c3=O)nc2C)o1	inactive	inactive	inactive	inactive	inactive	inactive					
CC[C@H]1OC(=O)[C@H](C)[C@@H](O[C@H]2C[C@@](C)(OC)[C@@H](O)[C@H](C)O2)C(C)[C@@H](O[C@@H]2O[C@H](C)C[C@H](N(C)C)[C@H]2O)[C@](C)(O)C[C@@H](C)CN(C)[C@H](C)[C@@H](O)[C@]1(C)O (stereo partly drawn)	inactive	inactive	inactive	inactive	inactive	inactive					

Compound	Potency [1]	Potency [2]	Potency [3]	Potency [4]	Potency [5]	Potency [6]	activity change, negative = inhibition [3]	activity change, negative = thiol reactive [4]	activity, negative = inhibition [5]	redox activity (% of DA3003) [6]	outcome [3]
OC[C@@]1(O)CO[C@H](OC[C@H]2O[C@@H](OC(CCCCc3ccc(O)cc3)CCc3ccc(O)cc3)[C@H](O)[C@@H](O)[C@@H]2O)[C@@H]1O (stereo partly drawn)	inactive	inactive	inactive	inactive	inactive	inactive					
CC(=O)OC1C(O)C(C)(O)C(/C=C/C(=O)O)C2(C)CCCC(C)(C)C12 (stereo not drawn)	inactive	inactive	inactive	inactive	inactive	inactive					
CC(C)(CC(=O)N1CCCC1)NCC(=O)N1C[C@@H](F)C[C@H]1C#N	inactive	inactive	inactive	inactive	inactive	inactive					
COC(=O)Cn1nc(-c2cccc(OC)c2)c2ccccc21	inactive	inactive	inactive	inactive	inactive	inactive					
Cc1c(-c2ccc3c(c2)OCO3)oc2ccc(C(O)C(C)O)cc12 (stereo not drawn)	inactive	inactive	1170 nM (active)	inactive	inactive	inactive					
CC(=O)OC1C(CO)OC(O[C@H]2[C@H](OC(=O)[C@]34CCC(C)(C)C[C@H]3C3=CCC5[C@@]6(C)CC[C@H](O[C@@H]7O[C@H](C(=O)O)[C@@H](O)[C@H](O[C@@H]8OC[C@@H](O)[C@H](O)[C@H]8O)[C@H]7O[C@@H]7O[C@H](CO)[C@H](O)[C@H](O)[C@H]7O)[C@@](C)(C=O)C6CC[C@@]5(C)[C@]3(C)C[C@H]4O)O[C@H](C)[C@H](OC3OC(C)C(OC4OCC(O)C(O)C4O)C(O)C3O)[C@@H]2O)C(O)C1O (stereo partly drawn)	inactive	inactive					2.42% [at 11.6 µM]	290% [at 11.5 µM]	1.69% [at 11.6 µM]	3.62% [at 11.5 µM]	
CC(C)C1C(OC(=O)/C=C/c2ccccc2)CC2(C)OC2CCC2(C)OC2C1O (stereo not drawn)	inactive	inactive	inactive	inactive	inactive	inactive					
CC1(C)CC[C@]2(C(=O)O[C@@H]3O[C@H](CO)[C@@H](O)[C@H](O)[C@H]3O)[C@H](O)C[C@]3(C)C(=CCC4[C@@]5(C)CC[C@H](O[C@@H]6OC[C@@H](O)[C@H](O)[C@H]6O)[C@@](C)(C(=O)O)C5CC[C@]43C)[C@@H]2C1 (stereo partly drawn)	inactive	inactive	inactive	inactive	inactive	inactive					
CC(C)Oc1ccc(-c2nc(-c3cccc4c3CCC4NCCC(=O)O)no2)cc1C#N (stereo not drawn)	inactive	inactive	inactive	inactive	inactive	inactive					
C[C@]1(OC(=O)/C=C/c2ccc(O)cc2)C[C@@H](O)[C@]2(O)C=CO[C@@H](O[C@@H]3O[C@H](CO)[C@@H](O)[C@H](O)[C@H]3O)C12 (stereo partly drawn)	inactive	inactive	inactive	inactive	inactive	inactive					
CC1=CC(=O)CC(C)(C)C1CO[C@@H]1O[C@H](CO)[C@@H](O)[C@H](O)[C@H]1O (stereo partly drawn)	inactive	inactive	inactive	inactive	inactive	inactive					
COc1ccc(CCc2nc3cc(-c4c(C)noc4C)ccc3n2C[C@H](C)N2CCOCC2)cc1Cl	inactive	inactive	inactive	inactive	inactive	inactive					
CCNC(=O)C1CC(F)(c2ccc(CN3CCCC3)c(F)c2)C1 (stereo not drawn)	inactive	inactive	inactive	inactive	inactive	inactive					
COc1ccc(C2OCC3C(c4cc(OC)c5c(c4)OCO5)OCC23)cc1OC (stereo not drawn)	inactive	inactive	inactive	inactive	inactive	inactive					
CC1C2=CC(=O)OC2(O)CC2C1CCC1C(C)(C)CCC(O)C21C (stereo not drawn)	inactive	inactive	inactive	inactive	inactive	inactive					
CC1CCC2(C(=O)O)CCC3(C)C(=CCC4C5(C)C[C@@H](O)[C@@H](O)C(C)(CO)C5CCC43C)C2C1(C)O (stereo partly drawn)	inactive	inactive	inactive	inactive	inactive	inactive					
COC(=O)C1=CO[C@@H](O[C@@H]2O[C@H](CO)[C@@H](O)[C@H](O)[C@H]2O)[C@@H]2[C@@H](C)[C@@H](O)C(O)[C@H]12 (stereo partly drawn)	inactive	inactive	inactive	inactive	inactive	inactive					
COc1c2c(c(C)c3c1C(=O)OC3)OC1(C)CC(O)C34OC(O)(CCC3(C)C1C2)OC4(C)C (stereo not drawn)	inactive	inactive	inactive	inactive	inactive	inactive					
Cc1cccc(-c2nn3c(c2-c2ccnc4ccc(C(N)=O)cc24)CCC3)n1	inactive	inactive	inactive	inactive	inactive	inactive					
O=C(Cc1ccc(Cl)cc1)Nc1cnccc1C(=O)O	inactive	inactive	inactive	inactive	9530 nM (active)	inactive					
CC(C)(O)c1ccc2c(c1)C(=O)C[C@H]1[C@](C)(C(=O)O)CCC[C@]21C	inactive	inactive	inactive	inactive	inactive	inactive					
